# Results published in PubChem BioAssay (EPA / NIEHS).
# Results filed as inconclusive are left out. The source made the active and inactive calls. How the source made its calls, unless noted: active means hit-call score of the fitted dose curve at least 0.9, where 1 is the maximum; inactive means score below 0.9.
# Legend:
# [1] = ATG_TAL_CIS: Attagene CIS-FACTORIAL HepG2 Assay for human TAL Basal Promoter (AID 2282966); conditions: HepG2 Attagene cis-factorial TAL promoter reporter; actives raise or lower the signal;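 further: background control endpoint measuring basal TAL promoter reporter mRNA not a specific factor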
# Outline: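 Background-control endpoint: basal TAL promoter reporter transcripts in transiently transfected HepG2, measured 24 h after dosing. Read-out by RT-PCR with fluorescent primer extension and capillary electrophoresis; gain or loss of signal fitted relative to DMSO.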
# [2] = ATG_TGFb_CIS: Attagene CIS-FACTORIAL HepG2 Assay for human Transforming Growth Factor (TGF) (AID 2282967); conditions: HepG2 Attagene CIS TGFb reporter, mRNA transcription; actives raise or lower the signal
# Outline: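 Bidirectional fitting relative to DMSO gave the endpoint. Underlying data: reporter mRNA from HepG2 cells carrying transiently transfected cis-regulated reporter constructs, harvested 24 h after dosing and analyzed by RT-PCR and capillary electrophoresis.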
# [3] = ATG_VDRE_CIS: Attagene CIS-FACTORIAL HepG2 Assay for human Vitamin D Receptor Element (VDRE) (AID 2282968); conditions: HepG2 VDRE cis-reporter transcription, actives raise or lower the signal
# Outline: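 Measures endogenous factor activity through cis-element-driven reporter transcripts in transiently transfected HepG2. Cells are treated 24 h; reporter mRNA is quantified by RT-PCR and capillary electrophoresis; fitting is bidirectional.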
# [4] = target: Nuclear receptor subfamily 1 group I member 3 (Homo sapiens) (UniProt Q14994); assay: ATG_CAR_TRANS: Attagene TRANS-FACTORIAL HepG2 Assay for human Constitutive Androstane Receptor (CAR) (AID 2282969; active means hit-call score of the fitted dose curve at least 0.9, where 1 is the maximum;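 further: activators raise reporter mRNA above DMSO so AC50 marks induction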); conditions: HepG2 Attagene TRANS-FACTORIAL CAR reporter
# Outline: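 Signal is reporter mRNA induction relative to DMSO, measured 24 h after dosing by RT-PCR with fluorescent primer extension and capillary electrophoresis. Human HepG2 liver cells carried transiently transfected chimeric NR-Gal4/GAL4-UAS reporter constructs.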
# [5] = target: X-box-binding protein 1 (Homo sapiens) (UniProt P17861); assay: ATG_Xbp1_CIS: Attagene CIS-FACTORIAL HepG2 Assay for human X-box Binding Protein 1 (XBP1) (AID 2282972); conditions: HepG2 XBP1 cis-element reporter, Attagene multiplex; actives raise or lower the signal
# Outline: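 Reporter transcripts were quantified by RT-PCR with fluorescent primer extension and capillary electrophoresis after 24 h chemical exposure. Cells: transiently transfected HepG2 carrying cis-regulated reporter constructs; data fitted bidirectionally relative to DMSO.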
# [6] = ATG_M_19_TRANS: Attagene TRANS-FACTORIAL HepG2 Assay for M19 Transcription Factor (Internal Marker) (AID 2282974; active means hit-call score of the fitted dose curve at least 0.9, where 1 is the maximum); conditions: HepG2 Attagene TRANS-FACTORIAL M19 internal marker reporter
# Outline: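 Reporter mRNA induction was measured in transfected HepG2 cells 24 h after dosing. Endpoint fitted upward relative to DMSO and serves as a background control within the multiplexed TRANS panel.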
# [7] = target: Bile acid receptor (Homo sapiens) (UniProt Q96RI1); assay: ATG_FXR_TRANS: Attagene TRANS-FACTORIAL HepG2 Assay for Farnesoid X Receptor (FXR) (AID 2282979; active means hit-call score of the fitted dose curve at least 0.9, where 1 is the maximum;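 further: hits raise reporter mRNA above DMSO so AC50 marks FXR activation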); conditions: HepG2 Attagene TRANS FXR-GAL4 reporter transcription
# Outline: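 Reporter transcripts from transfected HepG2 cells were measured 24 h after dosing, using RT-PCR with capillary electrophoresis of 6-FAM-labelled fragments. The read-out reflects activity of exogenous FXR-Gal4 chimera on GAL4-UAS units, with induction relative to DMSO.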
# [8] = target: Oxysterols receptor LXR-alpha (Homo sapiens) (UniProt Q13133); assay: ATG_LXRa_TRANS: Attagene TRANS-FACTORIAL HepG2 Assay for human Liver X Receptor alpha (LXRa) (AID 2282980; active means hit-call score of the fitted dose curve at least 0.9, where 1 is the maximum); conditions: HepG2 Attagene TRANS reporter, LXRa transactivation
# Outline: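 Chemical-induced reporter mRNA measured by RT-PCR with fluorescent labelling and capillary electrophoresis after 24 h dosing of transiently transfected HepG2 cells expressing exogenous NR-Gal4 chimeras; increases scored against DMSO baseline.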
# [9] = target: Hepatocyte nuclear factor 4-alpha (Homo sapiens) (UniProt P41235); assay: ATG_HNF4a_TRANS: Attagene TRANS-FACTORIAL HepG2 Assay for human Hepatocyte Nuclear Factor 4 alpha (HNF4a) (AID 2282982; active means hit-call score of the fitted dose curve at least 0.9, where 1 is the maximum); conditions: HepG2 HNF4a transactivation reporter, mRNA readout
# Outline: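 Multiplexed reporter assay: transfected HepG2, 24 h exposure, total RNA → oligo(dT) RT → PCR → 6-FAM extension → HpaI digest → CE fluorescence. DMSO = negative control.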
# [10] = ATG_M_32_TRANS: Attagene TRANS-FACTORIAL HepG2 Assay for M32 Transcription Factor (Internal Marker) (AID 2282984; active means hit-call score of the fitted dose curve at least 0.9, where 1 is the maximum); conditions: HepG2 Attagene TRANS M32 internal marker reporter
# Outline: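 Cell-based TRANS-format assay in HepG2: exogenous chimeric GAL4 reporter units transiently expressed, compounds applied 24 h. Reporter mRNA detected by RT-PCR plus capillary electrophoresis; this readout is an internal background marker.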
# [11] = target: Nuclear receptor subfamily 4 group A member 2 (Homo sapiens) (UniProt P43354); assay: ATG_NURR1_TRANS: Attagene TRANS-FACTORIAL HepG2 Assay for human Nuclear Receptor Related Protein 1 (NURR1) (AID 2282985; active means hit-call score of the fitted dose curve at least 0.9, where 1 is the maximum); conditions: HepG2 Attagene TRANS reporter, mRNA readout
# Outline: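 Measures transcriptional activation by an exogenous NR-Gal4 chimera in transfected HepG2 liver cells. After 24 h, reporter RNA is reverse-transcribed, amplified and resolved by capillary electrophoresis; DMSO defines baseline.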
# [12] = target: Transcriptional activator Myb (Homo sapiens) (UniProt P10242); assay: ATG_Myb_CIS: Attagene CIS-FACTORIAL HepG2 Assay for human Myeloblastosis (Myb) Proto-Oncogene Transcription Factor (AID 2282986); conditions: HepG2 Attagene CIS-FACTORIAL Myb reporter transcription; actives raise or lower the signal
# Outline: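 Transiently transfected HepG2 cells, treated 24 h. Reporter mRNA quantified by RT-PCR/capillary electrophoresis; bidirectional fit relative to DMSO.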
# [13] = target: Nuclear respiratory factor 1 (Homo sapiens) (UniProt Q16656); assay: ATG_NRF1_CIS: Attagene CIS-FACTORIAL HepG2 Assay for human Nuclear Respiratory Factor 1 (NRF1) Orphan Gene (AID 2282987); conditions: HepG2 NRF1 cis-element reporter, Attagene multiplex; actives raise or lower the signal
# Outline: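 Cells (HepG2, transient MRTU transfection) are exposed to compound for 24 h, then RNA isolated and reporter mRNA amplified and fluorescently labelled. Fragments are separated by capillary electrophoresis; signal change is fitted bidirectionally relative to DMSO.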
# [14] = target: Glucocorticoid receptor (Homo sapiens) (UniProt P04150); assay: ATG_GR_TRANS: Attagene TRANS-FACTORIAL HepG2 Assay for human Glucocorticoid Receptor (GR) (AID 2282978; active means hit-call score of the fitted dose curve at least 0.9, where 1 is the maximum;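 further: activators score as hits since higher reporter transcript over DMSO is fitted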); conditions: HepG2 Attagene TRANS GR reporter, mRNA transcription
# Outline: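 Reporter transcript levels, detected by fluorescence after RT-PCR and capillary electrophoresis, served as the endpoint. HepG2 cells bearing transfected GAL4-UAS reporters responsive to NR-GAL4 chimeras were incubated with compound 24 h; DMSO defined baseline.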
# [15] = target: Oxysterols receptor LXR-beta (Homo sapiens) (UniProt P55055); assay: ATG_LXRb_TRANS: Attagene TRANS-FACTORIAL HepG2 Assay for human Liver X Receptor beta (LXRb) (AID 2282981; active means hit-call score of the fitted dose curve at least 0.9, where 1 is the maximum); conditions: HepG2 Attagene TRANS GAL4-LXRb reporter, mRNA
# Outline: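 After 24 h of chemical treatment, transfected HepG2 cells yield total RNA; reporter cDNA is PCR-amplified, FAM-labelled, HpaI-cut and run on capillary electrophoresis. Signal reflects chimeric LXRb-Gal4 activity on GAL4-UAS reporters.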
# [16] = ATG_M_06_TRANS: Attagene TRANS-FACTORIAL HepG2 Assay for M06 Transcription Factor (Internal Marker) (AID 2282983; active means hit-call score of the fitted dose curve at least 0.9, where 1 is the maximum); conditions: HepG2 Attagene TRANS M06 internal marker reporter
# Outline: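 Background-control reporter readout: after 24 h chemical exposure of transiently transfected HepG2 (GAL4-UAS reporter units), mRNA quantified by RT-PCR with fluorescent labeling and capillary electrophoresis. Gain-of-signal fitting against DMSO baseline.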
# [17] = target: Estrogen receptor (Homo sapiens) (UniProt P03372); assay: ATG_ERa_TRANS: Attagene TRANS-FACTORIAL HepG2 Assay for human Estrogen Receptor alpha (ERa) (AID 2282970; active means hit-call score of the fitted dose curve at least 0.9, where 1 is the maximum); conditions: HepG2 Attagene TRANS ERa GAL4 reporter, mRNA
# Outline: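 Reporter transcripts were measured 24 h after dosing by RT-PCR with fluorescent primer extension and capillary electrophoresis. The system is transiently transfected HepG2 expressing exogenous NR-Gal4 chimeras driving GAL4-UAS reporters; DMSO is the baseline.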
# [18] = target: Steroid hormone receptor ERR1 (Homo sapiens) (UniProt P11474); assay: ATG_ERRa_TRANS: Attagene TRANS-FACTORIAL HepG2 Assay for human Estrogen-Related Receptor alpha (ERRa) (AID 2282971; active means hit-call score of the fitted dose curve at least 0.9, where 1 is the maximum); conditions: HepG2 Attagene TRANS reporter, ERRa transactivation
# Outline: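 Reporter transcripts from ERRa-Gal4 chimera activity measured in transiently transfected human HepG2 cells 24 hours after dosing, using RT-PCR with 6-FAM primer extension, HpaI digestion and capillary electrophoresis; DMSO is baseline.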
# [19] = ATG_GAL4_TRANS: Attagene TRANS-FACTORIAL HepG2 Assay for GAL4 (Internal Marker) (AID 2282976; active means hit-call score of the fitted dose curve at least 0.9, where 1 is the maximum); conditions: HepG2 Attagene TRANS GAL4 internal marker reporter
# Outline: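 In transfected human HepG2 liver cells dosed 24 h, GAL4 reporter mRNA serves as a baseline marker. Detection by RT-PCR with fluorescent capillary electrophoresis, activity fitted upward relative to DMSO.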
# [20] = target: Estrogen-related receptor gamma (Homo sapiens) (UniProt P62508); assay: ATG_ERRg_TRANS: Attagene TRANS-FACTORIAL HepG2 Assay for human Estrogen-Related Receptor gamma (ERRg) (AID 2282977; active means hit-call score of the fitted dose curve at least 0.9, where 1 is the maximum;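 further: hits increase reporter signal over DMSO so potencies reflect activators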); conditions: HepG2 Attagene TRANS reporter, ERRg transactivation
# Outline: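 Readout: fluorescent reporter-mRNA fragments resolved by capillary electrophoresis after RT-PCR and HpaI cut. Cells: transiently transfected HepG2 carrying GAL4-UAS reporters driven by exogenous NR-Gal4 chimeras, dosed 24 h. Activity fitted upward relative to DMSO baseline.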
# Sequence of Nuclear respiratory factor 1 (Homo sapiens) (Q16656 whole entry, looked up, the tested form may be a part): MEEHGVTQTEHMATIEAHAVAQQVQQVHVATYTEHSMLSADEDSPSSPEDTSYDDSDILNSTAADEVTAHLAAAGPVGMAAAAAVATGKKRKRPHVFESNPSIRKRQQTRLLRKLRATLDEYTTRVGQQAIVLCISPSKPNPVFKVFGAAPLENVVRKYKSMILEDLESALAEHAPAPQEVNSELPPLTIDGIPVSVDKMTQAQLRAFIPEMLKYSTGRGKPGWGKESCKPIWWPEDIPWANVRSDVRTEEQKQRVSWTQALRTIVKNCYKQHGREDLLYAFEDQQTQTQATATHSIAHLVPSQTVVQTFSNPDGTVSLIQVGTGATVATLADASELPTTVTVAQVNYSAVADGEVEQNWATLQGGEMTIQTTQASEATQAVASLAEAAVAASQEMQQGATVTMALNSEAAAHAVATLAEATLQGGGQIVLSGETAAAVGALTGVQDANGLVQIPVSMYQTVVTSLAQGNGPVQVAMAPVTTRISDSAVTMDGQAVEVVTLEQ
# Sequence of Transcriptional activator Myb (Homo sapiens) (P10242 whole entry, looked up): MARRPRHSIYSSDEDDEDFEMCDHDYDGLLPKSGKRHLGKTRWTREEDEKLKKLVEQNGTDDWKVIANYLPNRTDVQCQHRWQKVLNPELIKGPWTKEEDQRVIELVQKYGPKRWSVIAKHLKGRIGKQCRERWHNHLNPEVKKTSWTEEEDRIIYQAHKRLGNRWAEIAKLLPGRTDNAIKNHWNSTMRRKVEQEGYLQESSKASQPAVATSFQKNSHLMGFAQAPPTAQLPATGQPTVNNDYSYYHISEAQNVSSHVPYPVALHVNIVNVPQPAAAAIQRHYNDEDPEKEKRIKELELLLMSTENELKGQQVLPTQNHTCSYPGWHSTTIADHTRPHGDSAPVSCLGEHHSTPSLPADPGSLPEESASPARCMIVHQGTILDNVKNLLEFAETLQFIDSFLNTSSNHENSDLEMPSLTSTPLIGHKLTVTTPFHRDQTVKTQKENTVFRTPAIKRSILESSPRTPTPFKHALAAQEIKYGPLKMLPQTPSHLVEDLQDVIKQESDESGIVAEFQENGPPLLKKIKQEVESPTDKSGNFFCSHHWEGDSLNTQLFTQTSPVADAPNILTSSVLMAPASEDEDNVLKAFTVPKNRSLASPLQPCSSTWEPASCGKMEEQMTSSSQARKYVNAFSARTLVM
# Sequence of Hepatocyte nuclear factor 4-alpha (Homo sapiens) (P41235 whole entry, looked up): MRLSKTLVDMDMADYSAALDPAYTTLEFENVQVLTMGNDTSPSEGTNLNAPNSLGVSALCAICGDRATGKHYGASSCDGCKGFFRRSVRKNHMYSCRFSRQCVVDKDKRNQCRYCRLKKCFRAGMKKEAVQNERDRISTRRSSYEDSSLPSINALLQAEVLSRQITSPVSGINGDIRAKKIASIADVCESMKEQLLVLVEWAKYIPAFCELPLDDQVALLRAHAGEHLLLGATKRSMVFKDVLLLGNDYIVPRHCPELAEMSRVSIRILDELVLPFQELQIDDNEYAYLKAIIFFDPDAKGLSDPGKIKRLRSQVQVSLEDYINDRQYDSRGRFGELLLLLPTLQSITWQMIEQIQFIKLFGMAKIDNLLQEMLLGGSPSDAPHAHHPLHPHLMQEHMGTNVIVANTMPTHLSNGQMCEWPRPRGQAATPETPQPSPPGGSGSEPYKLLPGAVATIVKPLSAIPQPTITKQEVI
# Sequence of Glucocorticoid receptor (Homo sapiens) (P04150 whole entry, looked up, the tested form may be a part): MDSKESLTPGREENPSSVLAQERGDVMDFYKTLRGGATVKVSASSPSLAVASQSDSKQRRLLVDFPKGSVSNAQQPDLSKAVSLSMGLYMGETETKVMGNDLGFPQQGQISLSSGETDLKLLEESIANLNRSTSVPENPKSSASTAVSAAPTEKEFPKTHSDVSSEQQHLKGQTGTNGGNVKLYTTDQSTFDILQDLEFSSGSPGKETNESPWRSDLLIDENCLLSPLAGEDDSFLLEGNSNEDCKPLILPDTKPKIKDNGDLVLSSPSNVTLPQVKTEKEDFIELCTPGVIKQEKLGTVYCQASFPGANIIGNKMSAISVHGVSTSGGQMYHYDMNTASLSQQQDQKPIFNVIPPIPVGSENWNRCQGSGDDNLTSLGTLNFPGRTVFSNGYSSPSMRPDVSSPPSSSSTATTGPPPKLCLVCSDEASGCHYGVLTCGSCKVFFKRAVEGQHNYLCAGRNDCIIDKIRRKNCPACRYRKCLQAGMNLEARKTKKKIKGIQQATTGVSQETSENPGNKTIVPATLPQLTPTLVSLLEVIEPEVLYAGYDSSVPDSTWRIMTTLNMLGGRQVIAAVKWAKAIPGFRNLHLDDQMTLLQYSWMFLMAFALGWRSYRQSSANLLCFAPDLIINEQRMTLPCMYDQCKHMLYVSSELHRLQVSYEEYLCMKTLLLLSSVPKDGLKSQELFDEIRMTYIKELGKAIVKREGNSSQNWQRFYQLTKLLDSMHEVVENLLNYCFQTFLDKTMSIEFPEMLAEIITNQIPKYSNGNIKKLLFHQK
# Sequence of X-box-binding protein 1 (Homo sapiens) (P17861 whole entry, looked up): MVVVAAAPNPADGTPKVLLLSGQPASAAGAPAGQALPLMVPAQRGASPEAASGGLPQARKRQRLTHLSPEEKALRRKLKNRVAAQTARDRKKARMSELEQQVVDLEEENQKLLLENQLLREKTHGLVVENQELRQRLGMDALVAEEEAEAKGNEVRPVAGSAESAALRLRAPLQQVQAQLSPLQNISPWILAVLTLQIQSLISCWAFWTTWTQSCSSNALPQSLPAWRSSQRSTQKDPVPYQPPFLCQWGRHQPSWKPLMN
# Sequence of Nuclear receptor subfamily 4 group A member 2 (Homo sapiens) (P43354 whole entry, looked up, the tested form may be a part): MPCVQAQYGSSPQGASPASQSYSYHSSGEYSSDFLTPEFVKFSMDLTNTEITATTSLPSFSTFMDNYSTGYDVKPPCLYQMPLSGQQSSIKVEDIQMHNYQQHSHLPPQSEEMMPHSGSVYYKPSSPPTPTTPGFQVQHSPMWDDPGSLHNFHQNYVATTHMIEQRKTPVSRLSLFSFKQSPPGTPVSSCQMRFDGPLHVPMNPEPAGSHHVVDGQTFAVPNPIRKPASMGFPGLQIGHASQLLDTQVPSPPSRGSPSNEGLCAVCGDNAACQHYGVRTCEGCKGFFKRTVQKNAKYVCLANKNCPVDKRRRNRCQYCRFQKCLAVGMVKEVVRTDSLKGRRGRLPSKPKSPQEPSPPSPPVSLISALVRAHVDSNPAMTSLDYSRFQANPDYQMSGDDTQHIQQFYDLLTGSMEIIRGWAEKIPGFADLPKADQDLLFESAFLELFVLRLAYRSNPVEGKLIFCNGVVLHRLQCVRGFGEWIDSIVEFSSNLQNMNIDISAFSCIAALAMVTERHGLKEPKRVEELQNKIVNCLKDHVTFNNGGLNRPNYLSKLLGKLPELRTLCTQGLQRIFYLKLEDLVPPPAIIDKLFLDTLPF
# Sequence of Nuclear receptor subfamily 1 group I member 3 (Homo sapiens) (Q14994 whole entry, looked up, the tested form may be a part): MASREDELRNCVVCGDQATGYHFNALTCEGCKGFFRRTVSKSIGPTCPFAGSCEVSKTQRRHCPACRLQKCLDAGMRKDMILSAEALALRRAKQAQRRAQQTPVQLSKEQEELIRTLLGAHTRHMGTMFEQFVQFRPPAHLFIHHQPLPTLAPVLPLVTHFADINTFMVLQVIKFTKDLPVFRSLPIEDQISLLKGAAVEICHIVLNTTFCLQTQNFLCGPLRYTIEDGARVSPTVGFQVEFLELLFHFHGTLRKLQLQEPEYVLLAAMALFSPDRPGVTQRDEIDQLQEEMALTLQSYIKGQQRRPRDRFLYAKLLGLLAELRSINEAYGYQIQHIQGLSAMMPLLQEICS
# Sequence of Bile acid receptor (Homo sapiens) (Q96RI1 whole entry, looked up, the tested form may be a part): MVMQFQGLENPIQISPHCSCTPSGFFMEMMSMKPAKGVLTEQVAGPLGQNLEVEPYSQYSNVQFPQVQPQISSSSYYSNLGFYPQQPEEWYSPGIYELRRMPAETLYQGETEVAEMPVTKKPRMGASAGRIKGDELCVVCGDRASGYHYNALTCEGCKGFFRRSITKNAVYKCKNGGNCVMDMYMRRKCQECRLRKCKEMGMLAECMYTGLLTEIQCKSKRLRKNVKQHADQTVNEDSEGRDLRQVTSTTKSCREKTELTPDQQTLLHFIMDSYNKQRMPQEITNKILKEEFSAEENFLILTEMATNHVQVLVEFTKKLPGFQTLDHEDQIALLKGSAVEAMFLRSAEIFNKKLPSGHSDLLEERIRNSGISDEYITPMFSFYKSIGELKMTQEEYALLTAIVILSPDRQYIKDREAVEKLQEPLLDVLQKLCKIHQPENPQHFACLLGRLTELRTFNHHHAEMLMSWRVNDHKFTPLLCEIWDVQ
# Sequence of Oxysterols receptor LXR-alpha (Homo sapiens) (Q13133 whole entry, looked up, the tested form may be a part): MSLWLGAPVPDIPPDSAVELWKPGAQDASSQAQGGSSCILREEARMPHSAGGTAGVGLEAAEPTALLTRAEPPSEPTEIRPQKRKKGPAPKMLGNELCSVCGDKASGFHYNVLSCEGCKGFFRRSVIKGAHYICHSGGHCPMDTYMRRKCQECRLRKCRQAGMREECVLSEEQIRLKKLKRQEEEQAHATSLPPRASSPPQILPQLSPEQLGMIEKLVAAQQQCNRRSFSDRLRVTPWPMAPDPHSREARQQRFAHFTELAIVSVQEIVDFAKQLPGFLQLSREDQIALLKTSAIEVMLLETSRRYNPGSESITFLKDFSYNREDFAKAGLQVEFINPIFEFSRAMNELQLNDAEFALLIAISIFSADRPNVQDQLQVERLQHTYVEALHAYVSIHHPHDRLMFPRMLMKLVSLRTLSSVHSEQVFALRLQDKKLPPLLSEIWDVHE
# Sequence of Steroid hormone receptor ERR1 (Homo sapiens) (P11474 whole entry, looked up, the tested form may be a part): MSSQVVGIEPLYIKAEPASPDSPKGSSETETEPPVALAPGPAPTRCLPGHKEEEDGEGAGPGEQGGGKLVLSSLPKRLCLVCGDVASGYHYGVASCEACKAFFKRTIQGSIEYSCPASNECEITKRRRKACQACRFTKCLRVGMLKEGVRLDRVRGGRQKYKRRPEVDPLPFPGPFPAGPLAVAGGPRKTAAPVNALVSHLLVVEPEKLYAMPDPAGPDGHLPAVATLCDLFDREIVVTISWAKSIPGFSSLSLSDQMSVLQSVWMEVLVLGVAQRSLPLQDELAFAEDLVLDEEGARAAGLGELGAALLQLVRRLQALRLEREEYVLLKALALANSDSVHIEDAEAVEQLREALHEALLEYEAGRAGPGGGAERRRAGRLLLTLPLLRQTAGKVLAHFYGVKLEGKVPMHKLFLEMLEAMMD
smiles,measurement,setting,value
CCOC(=O)COC(=O)c1cc(Oc2ccc(C(F)(F)F)cc2Cl)ccc1[N+](=O)[O-],outcome,[1],inactive
same,AC50,[2],144 µM (active)
same,AC50,[3],33.5 µM (active)
same,outcome,[4],inactive
same,outcome,[5],inactive
same,outcome,[6],inactive
same,outcome,[7],inactive
same,outcome,[8],inactive
same,outcome,[9],inactive
same,outcome,[10],inactive
same,outcome,[11],inactive
same,outcome,[12],inactive
same,outcome,[13],inactive
Cc1ccc2c(c1)C(=O)OC2=O,outcome,[1],inactive
same,outcome,[2],inactive
same,outcome,[3],inactive
same,outcome,[4],inactive
same,outcome,[5],inactive
same,outcome,[6],inactive
same,outcome,[14],inactive
same,outcome,[9],inactive
same,outcome,[10],inactive
same,outcome,[12],inactive
same,outcome,[13],inactive
CC(C)C(OC(=O)c1ccccc1)C(C)(C)COC(=O)c1ccccc1 (stereo not given),outcome,[1],inactive
same,outcome,[2],inactive
same,AC50,[3],1.52 µM (active)
same,outcome,[4],inactive
same,outcome,[5],inactive
same,outcome,[6],inactive
same,AC50,[7],20 µM (active)
same,outcome,[11],inactive
same,outcome,[12],inactive
same,outcome,[13],inactive
C=CCCC(=O)/C=C/C1C(C)=CCCC1(C)C (stereo not given),outcome,[1],inactive
same,outcome,[2],inactive
same,AC50,[3],2.44 µM (active)
same,outcome,[4],inactive
same,outcome,[5],inactive
same,outcome,[14],inactive
same,outcome,[8],inactive
same,outcome,[15],inactive
same,outcome,[16],inactive
same,outcome,[11],inactive
same,outcome,[12],inactive
same,outcome,[13],inactive
CC(C)(C)CC(C)(C)c1ccc(OCCOCC[N+](C)(C)Cc2ccccc2)cc1,outcome,[1],inactive
same,outcome,[2],inactive
same,outcome,[3],inactive
same,outcome,[17],inactive
same,outcome,[18],inactive
same,outcome,[5],inactive
same,outcome,[6],inactive
same,outcome,[19],inactive
same,outcome,[14],inactive
same,outcome,[7],inactive
same,outcome,[9],inactive
same,outcome,[10],inactive
same,outcome,[11],inactive
same,outcome,[12],inactive
same,outcome,[13],inactive
Cc1ccc(OC(=O)c2ccccc2O)cc1,outcome,[1],inactive
same,outcome,[2],inactive
same,outcome,[3],inactive
same,outcome,[4],inactive
same,outcome,[5],inactive
same,outcome,[6],inactive
same,outcome,[20],inactive
same,outcome,[16],inactive
same,outcome,[10],inactive
same,outcome,[11],inactive
same,outcome,[12],inactive
same,outcome,[13],inactive
CCCCCCC(CO)CCCC (stereo not given),outcome,[1],inactive
same,outcome,[2],inactive
same,outcome,[3],inactive
same,outcome,[4],inactive
same,outcome,[5],inactive
same,outcome,[6],inactive
same,outcome,[14],inactive
same,outcome,[8],inactive
same,outcome,[9],inactive
same,outcome,[10],inactive
same,outcome,[11],inactive
same,outcome,[12],inactive
same,outcome,[13],inactive
CC(C)=CCCC(C)CC(=O)O (stereo not given),outcome,[1],inactive
same,outcome,[2],inactive
same,outcome,[3],inactive
same,outcome,[4],inactive
same,outcome,[5],inactive
same,outcome,[8],inactive
same,outcome,[15],inactive
same,outcome,[9],inactive
same,outcome,[16],inactive
same,outcome,[11],inactive
same,outcome,[12],inactive
same,outcome,[13],inactive
O=C(c1ccccc1)C(O)c1ccccc1 (stereo not given),outcome,[1],inactive
same,outcome,[2],inactive
same,outcome,[3],inactive
same,outcome,[4],inactive
same,outcome,[5],inactive
same,outcome,[6],inactive
same,outcome,[14],inactive
same,outcome,[8],inactive
same,outcome,[11],inactive
same,outcome,[12],inactive
same,outcome,[13],inactive
CC(C)=CCCC(C)CCOC=O (stereo not given),outcome,[1],inactive
same,outcome,[2],inactive
same,outcome,[3],inactive
same,outcome,[4],inactive
same,outcome,[5],inactive
same,outcome,[7],inactive
same,outcome,[9],inactive
same,outcome,[16],inactive
same,outcome,[10],inactive
same,outcome,[11],inactive
same,outcome,[12],inactive
same,outcome,[13],inactive
O=[N+]([O-])c1cccc(Cl)c1,outcome,[1],inactive
same,outcome,[2],inactive
same,outcome,[3],inactive
same,outcome,[17],inactive
same,outcome,[18],inactive
same,outcome,[5],inactive
same,outcome,[16],inactive
same,outcome,[12],inactive
same,outcome,[13],inactive
